Assay outcomes deposited in PubChem BioAssay by several laboratories.
Bead autofluor = compound fluorescence in toxin protease inhibitor counterscreen; compound autofluorescence counterscreen, microsphere flow cytometry; hits give high values; fluorescence intensity (test concentration not listed); actives 3.1% (n = 360,000); AID 624483; in the data active means fluorescence intensity above about 16000; inconclusive means no clear call, values can overlap the other calls
Anthrax LF prot = anthrax lethal factor protease inhibition. P15917. multiplex microsphere protease cleavage assay, LF. inhibition, % at 10 µM. actives 0.12% (n = 360,000). AID 588501
BoNT A protease = blocks Botulinum neurotoxin A light chain protease | multiplex microsphere protease substrate cleavage, flow cytometry | inhibition, % at 10 µM | actives 0.17% (n = 360,000)
MazEF act = increases E. coli MazEF RNase cleavage of RNA; FAM/BHQ RNA-DNA oligo cleavage fluorescence, 5 h; actives 0.32% (n = 350,000); activation, % at 20 µM; P0AE70; AID 504720; in the data active means activation above about 50%
BoNT-F LC inh = inhibitors of Botulinum neurotoxin F light chain protease; Multiplex microsphere protease cleavage assay, flow cytometry; actives 0.22% (n = 360,000); inhibition, % at 10 µM; in the data active means inhibition above about 35%, passing the limit was not always enough; inconclusive means no clear call, values can overlap the other calls
Large screens that a line does not name were inactive. This is a sample that favours compounds with a hit; in the whole collection about 3.7% have one here. Unless noted, no stated cut-off is given here; in the data, active means inhibition above about 30%; inconclusive means no clear call, values can overlap the other calls; inactive means below that.

c1ccc(-n2ncc3c(N4CCN(c5ccccn5)CC4)nc(N4CCCCCC4)nc32)cc1	Bead autofluor 19448
CC(=O)Nc1ccc(N/C=C/C(=O)c2ccc(Cl)cc2)cc1	MazEF act 56.9 (no result: Bead autofluor, Anthrax LF prot, BoNT A protease, BoNT-F LC inh)
Cc1ccc(CNC(=S)Nc2ccc3c(c2)c(=O)n(C)n3Cc2cccc(C(F)(F)F)c2)cc1	none (no result: MazEF act)
COc1ccc(/C=C/C(=O)NC(=S)N2CCN(C)CC2)cc1	MazEF act 50.8
COC(=O)c1c(N)nc(C)n1-c1ccc(OC)cc1	none
Cc1ccc(N2CSC3=C(C#N)C(c4cccs4)CC(=O)N3C2)cc1 (stereo not given)	none
CCOc1ccc(CN(C(=O)c2ccccn2)c2ccc(OC)c(Cl)c2)cc1	none
CC(=O)Nc1ccc(S(=O)(=O)N2CCN(CCCOc3ccccc3Cl)CC2)cc1	none
CCC(=O)N1CCCN(S(=O)(=O)c2ccc(C)cc2)C1c1ccc(OC)cc1 (stereo not given)	none
O=C(Cn1nnc(-c2ccc(N3CCOCC3)cc2)n1)N1CCOCC1	none (no result: Bead autofluor, Anthrax LF prot, BoNT A protease, BoNT-F LC inh)
CCCCn1c(N(CCOC(C)=O)C(C)=O)nc2ccccc21	Bead autofluor 19843
CN(C)CCCN(C(=O)c1ccc(S(=O)(=O)N(C)C2CCCCC2)cc1)c1nc2ccc(Br)cc2s1	none
COc1cc(C2c3c(oc4ccccc4c3=O)C(=O)N2c2nccs2)ccc1O (stereo not given)	none
Cc1ccc(NC(=O)Cn2nnc(C(=O)NCc3ccc4c(c3)OCO4)c2N)cc1	none
Cc1ccc(C(=O)C2CCN(CC(=O)Nc3ccc(N(C)C)cc3)CC2)cc1	Bead autofluor 21202, BoNT A protease inconclusive
CCOC(=O)/C=c1/s/c(=C\c2c(OC)ccc3ccccc23)c(=O)n1CC(=O)NCC1CCCO1 (stereo not given)	MazEF act 184
CCOc1nc(-c2ccc(OC)cc2)ccc1-c1noc(C)n1	Bead autofluor 21728, BoNT A protease inconclusive
COc1ccc(C2Nc3ccccc3C(=O)N2NS(=O)(=O)c2ccccc2)cc1 (stereo not given)	none
COC(=O)[C@@H](NC(=O)Nc1cccc(OC)c1)C(C)C	Bead autofluor 21593
CCN1C(=O)C(=Cc2cc(C)n(C3CC3)c2C)C(=O)N(CC)C1=S	BoNT A protease 41, MazEF act 677
Cc1ccc(Cc2nnc3n(-c4ccccc4)nc(C(=O)c4ccccc4)n3c2=O)cc1	Bead autofluor 21560
O=C(NCc1ccc2c(c1)OCO2)c1cccc([N+](=O)[O-])c1	none
CCc1c(C)sc(NC(=O)c2cc(-c3cc(OC)ccc3OC)on2)c1C#N	Bead autofluor 21969
Cn1c(-c2ccc(Cl)cc2)cnc1N	Bead autofluor inconclusive, Anthrax LF prot inconclusive, BoNT A protease inconclusive
Cc1onc(-c2ccccc2Cl)c1C(=O)N1CCN(c2ccccc2)CC1	Bead autofluor 22146, BoNT A protease inconclusive
O=c1c2ccccc2sn1-c1ccccc1	BoNT A protease 70.4
O=c1oc(C2(O)CCCCC2)cc2ccc(/C=C/c3ccc(F)cc3)cc12	none
Cc1ccccc1N(CC(=O)NCC1CCCO1)C(=O)C1(C)CC(=O)N=C2C=CC=CN21 (stereo not given)	Bead autofluor 23341
CCc1nnc(NC(=O)CSc2nnc3ncccn23)s1	Bead autofluor 20884, BoNT A protease inconclusive
COc1ccc(C(CNC(=O)c2cccc(S(=O)(=O)N3CCCC3)c2)N2CCCC2)cc1 (stereo not given)	Bead autofluor 26904
COc1ccc(-c2ccc(-c3noc(-c4ccccc4OC)n3)c(OC)n2)cc1	MazEF act 61.2
CCOC(=O)N1CCN(C(=S)NC(=O)/C=C/c2ccc(C)cc2)CC1	none
COc1ccc(CNC(=O)COC(=O)c2ccccn2)cc1	none
O=C(c1cc2c(=O)n3ccccc3nc2s1)N1CCOCC1	Bead autofluor 21556
COc1ccc(C2CC(C(F)(F)F)n3nc(C(=O)O)c(Cl)c3N2)cc1OC (stereo not given)	none
O=C(CSc1ncccn1)n1c2c(c3ccccc31)CCCC2	Bead autofluor 18875
CC(C)C(=O)NC(Nc1ccccc1F)C(Cl)(Cl)Cl (stereo not given)	Bead autofluor 21522
COc1ccc(NC(=O)CCOc2ccccc2C)cc1S(=O)(=O)N1CCCCC1	none
CCCN(CCC)S(=O)(=O)c1ccc(C(=O)N2CCCc3ccccc32)cc1	Bead autofluor 22837
CC(NC(=O)c1ccccc1)c1nnc(SCC(=O)Nc2nnc(C3CC3)s2)n1C (stereo not given)	none (no result: Bead autofluor, Anthrax LF prot, BoNT A protease, BoNT-F LC inh)
FC(F)(F)c1cc(C(F)(F)F)c2ccc(Oc3ccccc3)nc2n1	none
CCCS(=O)(=O)NC(=O)C1(C)CCN(C(=O)CSc2ccccc2)C1 (stereo not given)	none (no result: MazEF act)
CC(C)(C)NC(=O)c1ccnc(C(C)(C)C)c1	Bead autofluor 17617
Cc1ccc(C(=O)c2sc3nsc(C)c3c2N)cc1	MazEF act 61.7
O=C(NCc1ccccc1)c1c[nH]c2cc3c(cc2c1=O)OCCO3	Bead autofluor 16706
Cc1ccc(N2CC(C(=O)Nc3cccnc3)CC2=O)cc1 (stereo not given)	Bead autofluor 23113
Cc1onc(-c2ccccc2Cl)c1C(=O)Nc1ccc2c(c1)OCO2	Bead autofluor inconclusive
CCCn1c(=N)c(S(=O)(=O)c2ccccc2)cc2c(=O)n3ccccc3nc21	none
CN(c1ccc(C(=O)NCCc2ccccc2)cc1)S(C)(=O)=O	Bead autofluor 20035
COc1ccccc1NC(=O)C1CCN(C(=O)C2CC(=O)N(c3ccc(C)cc3)C2)CC1 (stereo not given)	none
N#Cc1c(N)nc2c(c1-c1ccccc1)CCCC2	Bead autofluor 21448, BoNT A protease inconclusive
Cc1cc(NC(=O)CSc2nnc(C)n2-c2ccccc2C)no1	none
CCCN1C(=O)/C(=C/c2ccccc2OCc2ccc(C(=O)O)cc2)NC1=S	none
CN(Cc1ccc(C(C)(C)C)cc1)C(=O)c1ccc2c(=O)n3c(nc2c1)CCC3	none
O=C(NCCN1CCOCC1)c1ccc(-c2ccccc2)cc1	Bead autofluor 20391
Cc1ccc(N2C(N)=C(C#N)C(c3cccs3)C3=C2CC(C)(C)CC3=O)cc1 (stereo not given)	Bead autofluor 23727, BoNT A protease inconclusive
Cc1cccc(OC(C)c2ccnc3nc(/N=C/N(C)C)nn23)c1 (stereo not given)	Bead autofluor 21315
Cc1cc(NC(=O)CSc2nc3ccsc3c(=O)n2CCCCC(=O)O)no1	Bead autofluor 16845
COc1ccc(CN2CCN(Cc3cc4ccccc4o3)CC2CCO)cc1C (stereo not given)	none
COn1c(SCc2cccnc2)nc2ccccc2c1=O	none
CCN(CC)C(=O)C1CC(c2ccc(OC)cc2)=NO1 (stereo not given)	Bead autofluor 20968
O=C(Nc1nc2c(s1)CCCC2)c1cccs1	none
COc1ccccc1CNC(=O)c1ccccc1N	none
CCOC(=O)C1Oc2ccccc2C(C(=O)OC)=C1C(=O)OC (stereo not given)	none
